From PubChem BioAssay (EPA / NIEHS)
Activity calls are given as the source filed them. Rule for the calls: active = hit-call score of the fitted dose curve at least 0.9, where 1 is the maximum; inactive = score below 0.9.

Key:
Conditions in all cases: mRNA level, 48 h; actives raise or lower the signal
CYP4A11 (gene 1579) = assay: LTEA_HepaRG_CYP4A11: Life Technologies and Expression Analysis (LTEA) Assay for CYP4A11 using HepaRG (AID 2283486)
Outline: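 Differentiated HepaRG cells, 48 h after plating, exposed in duplicate for 48 h to 8 half-log concentrations up to 100 uM in 0.5% DMSO in serum-free induction medium. CYP4A11 mRNA measured by TaqMan qRT-PCR, normalized to ACTB, GAPDH and POLR2A.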

[1] = read-out: Cytochrome P450 3A4 (Homo sapiens) (UniProt P08684); assay: LTEA_HepaRG_CYP3A4: Life Technologies and Expression Analysis (LTEA) Assay for CYP3A4 using HepaRG (AID 2283487)
Outline: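 CYP3A4 transcript measured by TaqMan qRT-PCR and normalized to three housekeeping genes after 48 h chemical exposure of human HepaRG cells. Top concentration 100 uM, half-log steps, 0.5% DMSO vehicle; gain or loss fitted against DMSO baseline.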

[2] = read-out: DNA damage-inducible transcript 3 (DDIT3), DDIT3 (gene 1649); assay: LTEA_HepaRG_DDIT3: Life Technologies and Expression Analysis (LTEA) Assay for DNA damage-inducible transcript 3 (DDIT3) using HepaRG (AID 2283488)
Outline: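 Differentiated human HepaRG cells in serum-free induction medium were exposed in duplicate for 48 h to 8 concentrations (top 100 uM, half-log steps, 0.5% DMSO). DDIT3 mRNA measured by TaqMan qRT-PCR, normalized to ACTB/GAPDH/POLR2A; bidirectional fit versus DMSO.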

[3] = read-out: Pro-epidermal growth factor (Homo sapiens) (UniProt P01133); assay: LTEA_HepaRG_EGF: Life Technologies and Expression Analysis (LTEA) Assay for Epidermal growth factor (EGF) using HepaRG (AID 2283489)
Outline: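 HepaRG cells (~100,000/well, 48 h pre-culture) exposed in duplicate for 48 h in serum-free induction medium to 8 half-log concentrations up to 100 uM in 0.5% DMSO. EGF mRNA by qRT-PCR, normalized to ACTB/GAPDH/POLR2A; bidirectional fit versus DMSO.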

[4] = read-out: Early growth response protein 1 (EGR1) transcription factor, EGR1 (gene 1958); assay: LTEA_HepaRG_EGR1: Life Technologies and Expression Analysis (LTEA) Assay for Early growth response protein 1 (EGR1) transcription factor using HepaRG (AID 2283490)
Outline: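 Differentiated HepaRG cells in serum-free induction medium exposed 48 hours, duplicate, to 8 half-log concentrations up to 100 uM in 0.5% DMSO. EGR1 mRNA measured by TaqMan qRT-PCR, normalized to ACTB, GAPDH, POLR2A; bidirectional fit versus DMSO.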

[5] = read-out: Ezrin (EZR), EZR (gene 7430); assay: LTEA_HepaRG_EZR: Life Technologies and Expression Analysis (LTEA) Assay for Ezrin (EZR) using HepaRG (AID 2283491)
Outline: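 HepaRG, 48 h chemical exposure, 8-pt half-log series from 100 uM, 0.5% DMSO vehicle, duplicates. Read-out: EZR mRNA by TaqMan qRT-PCR (Fluidigm array), housekeeping-normalized; bidirectional curve fit vs DMSO baseline.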

[6] = read-out: Cytochrome P450 3A7 (Homo sapiens) (UniProt P24462); assay: LTEA_HepaRG_CYP3A7: Life Technologies and Expression Analysis (LTEA) Assay for CYP3A7 using HepaRG (AID 2283492)
Outline: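 Differentiated HepaRG cells in serum-free induction medium exposed 48 h in duplicate to 8-point half-log series from 100 uM top in 0.5% DMSO. CYP3A7 mRNA by qRT-PCR, normalized to ACTB/GAPDH/POLR2A, bidirectional fit versus DMSO.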

CYP3A5 (gene 1577) = assay: LTEA_HepaRG_CYP3A5: Life Technologies and Expression Analysis (LTEA) Assay for CYP3A5 using HepaRG (AID 2283493)
Outline: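 Differentiated HepaRG cells in serum-free induction medium were dosed 48 h with test chemicals (8-point half-log series, top 100 uM, 0.5% DMSO, duplicate). CYP3A5 mRNA measured by qRT-PCR, normalized to ACTB, GAPDH, POLR2A; bidirectional fit versus DMSO.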

[7] = read-out: Fatty Acid-Binding Protein 1 (FABP1), FABP1 (gene 2168); assay: LTEA_HepaRG_FABP1: Life Technologies and Expression Analysis (LTEA) Assay for Fatty Acid-Binding Protein 1 (FABP1) using HepaRG (AID 2283494)
Outline: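 Differentiated human HepaRG cells exposed 48 h in serum-free induction medium to eight half-log concentrations up to 100 uM (0.5% DMSO), duplicate. FABP1 mRNA by qRT-PCR, normalised to ACTB, GAPDH, POLR2A; bidirectional fitting against DMSO.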

[8] = read-out: Cytochrome P450 4A22 (Homo sapiens) (UniProt Q5TCH4); assay: LTEA_HepaRG_CYP4A22: Life Technologies and Expression Analysis (LTEA) Assay for Cytochrome P450 4A22 (CYP4A22) using HepaRG (AID 2283495)
Outline: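 Differentiated HepaRG cells in serum-free induction medium exposed 48 h in duplicate to eight half-log concentrations up to 100 uM in 0.5% DMSO. CYP4A22 mRNA quantified by TaqMan qRT-PCR, normalized to ACTB, GAPDH and POLR2A; bidirectional fit versus DMSO.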

[9] = read-out: Cytochrome P450 7A1 (Homo sapiens) (UniProt P22680); assay: LTEA_HepaRG_CYP7A1: Life Technologies and Expression Analysis (LTEA) Assay for Cytochrome P450 7A1 (CYP7A1) using HepaRG (AID 2283496)
Outline: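 Gene expression endpoint in human HepaRG liver cells treated for 48 h with test chemicals (up to 100 uM, 0.5% DMSO). Values come from bidirectional concentration-response fitting versus DMSO.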

[10] = read-out: Glutathione S-Transferase (GSTA2), GSTA2 (gene 2939); assay: LTEA_HepaRG_GSTA2: Life Technologies and Expression Analysis (LTEA) Assay for Glutathione S-Transferase (GSTA2) using HepaRG (AID 2283497)
Outline: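 Differentiated human HepaRG cells were exposed in duplicate for 48 h in serum-free induction medium, 8 points from 100 uM top in half-log steps, 0.5% DMSO. GSTA2 mRNA was measured by TaqMan qRT-PCR, normalized to ACTB, GAPDH and POLR2A; bidirectional fit versus DMSO.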

[11] = read-out: Glutamate-cysteine ligase catalytic (GCLC), GCLC (gene 2729); assay: LTEA_HepaRG_GCLC: Life Technologies and Expression Analysis (LTEA) Assay for Glutamate-cysteine ligase catalytic (GCLC) using HepaRG (AID 2283498)
Outline: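 Differentiated HepaRG cells exposed 48 h in serum-free induction medium, eight-point half-log series topping at 100 uM in 0.5% DMSO, duplicates. GCLC mRNA by qRT-PCR normalized to ACTB, GAPDH and POLR2A, fitted bidirectionally versus DMSO.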

[12] = read-out: growth arrest and DNA damage 45 (GADD45G), GADD45G (gene 10912); assay: LTEA_HepaRG_GADD45G: Life Technologies and Expression Analysis (LTEA) Assay for growth arrest and DNA damage 45 (GADD45G) using HepaRG (AID 2283499)
Outline: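 Differentiated human HepaRG cells, 48 h post-plating, exposed 48 h in serum-free induction medium to 8 half-log concentrations (top 100 uM, 0.5% DMSO) in duplicate. GADD45G mRNA measured by Fluidigm TaqMan qRT-PCR, normalized to ACTB, GAPDH, POLR2A; bidirectional fit versus DMSO.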

[13] = read-out: Glutamate-cysteine ligase regulatory (GCLM), GCLM (gene 2730); assay: LTEA_HepaRG_GCLM: Life Technologies and Expression Analysis (LTEA) Assay for Glutamate-cysteine ligase regulatory (GCLM) using HepaRG (AID 2283500)
Outline: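 Differentiated human HepaRG cells exposed 48 h in serum-free induction medium to 8-point half-log concentrations (top 100 uM, 0.5% DMSO), in duplicate. GCLM mRNA quantified by qRT-PCR, normalized to ACTB, GAPDH, POLR2A; bidirectional fitting versus DMSO.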

[14] = read-out: Glutathione S-transferase M3 (GSTM3), GSTM3 (gene 2947); assay: LTEA_HepaRG_GSTM3: Life Technologies and Expression Analysis (LTEA) Assay for Glutathione S-transferase M3 (GSTM3) using HepaRG (AID 2283501)
Outline: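 Differentiated human HepaRG cells were exposed in duplicate for 48 h in serum-free induction medium, 8 points from 100 uM top in half-log steps, 0.5% DMSO. GSTM3 mRNA was measured by TaqMan qRT-PCR, normalized to ACTB, GAPDH and POLR2A; bidirectional fit versus DMSO.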

[15] = read-out: Heat shock 70 kDa protein 1 (HSPA1A), gene 3303; assay: LTEA_HepaRG_HSPA1A: Life Technologies and Expression Analysis (LTEA) Assay for Heat shock 70 kDa protein 1 (HSPA1A) using HepaRG (AID 2283502)
Outline: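 Differentiated human HepaRG cells in serum-free induction medium were exposed in duplicate for 48 h to eight concentrations (top 100 uM, half-log steps, 0.5% DMSO). HSPA1A mRNA was quantified by qRT-PCR, normalized to ACTB, GAPDH and POLR2A, and fitted bidirectionally against DMSO.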

[16] = read-out: Hypoxia-inducible factor 1-alpha (Homo sapiens) (UniProt Q16665); assay: LTEA_HepaRG_HIF1A: Life Technologies and Expression Analysis (LTEA) Assay for Hypoxia-inducible factor 1 (HIF1A) Trancription factor using HepaRG (AID 2283503)
Outline: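 HepaRG, 48 h exposure, 8-pt half-log series from 100 uM, 0.5% DMSO vehicle, duplicates. Readout: HIF1A transcript by qRT-PCR (Fluidigm array), housekeeping-normalised. Bidirectional curve fit vs DMSO baseline.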

[17] = read-out: 3-Hydroxy-3-Methylglutaryl-CoA Synthase 2 (HMGCS2), HMGCS2 (gene 3158); assay: LTEA_HepaRG_HMGCS2: Life Technologies and Expression Analysis (LTEA) Assay for 3-Hydroxy-3-Methylglutaryl-CoA Synthase 2 (HMGCS2) using HepaRG (AID 2283504)
Outline: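 Human HepaRG cells in serum-free induction medium were exposed in duplicate for 48 h to 8-point half-log series from 100 uM top in 0.5% DMSO. HMGCS2 mRNA measured by TaqMan qRT-PCR, normalised to ACTB, GAPDH, POLR2A; bidirectional fit versus DMSO.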

CYP2E1 (gene 1571) = assay: LTEA_HepaRG_CYP2E1: Life Technologies and Expression Analysis (LTEA) Assay for CYP2E1 using HepaRG (AID 2283485)
Outline: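 HepaRG cells in serum-free induction medium exposed 48 h to test chemicals, 8 half-log concentrations up to 100 uM in 0.5% DMSO, duplicate. CYP2E1 mRNA by qRT-PCR, normalized to ACTB, GAPDH, POLR2A; bidirectional fit versus DMSO.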

Measured: AC50

Cytochrome P450 3A4 (Homo sapiens), sequence (P08684 whole entry, looked up): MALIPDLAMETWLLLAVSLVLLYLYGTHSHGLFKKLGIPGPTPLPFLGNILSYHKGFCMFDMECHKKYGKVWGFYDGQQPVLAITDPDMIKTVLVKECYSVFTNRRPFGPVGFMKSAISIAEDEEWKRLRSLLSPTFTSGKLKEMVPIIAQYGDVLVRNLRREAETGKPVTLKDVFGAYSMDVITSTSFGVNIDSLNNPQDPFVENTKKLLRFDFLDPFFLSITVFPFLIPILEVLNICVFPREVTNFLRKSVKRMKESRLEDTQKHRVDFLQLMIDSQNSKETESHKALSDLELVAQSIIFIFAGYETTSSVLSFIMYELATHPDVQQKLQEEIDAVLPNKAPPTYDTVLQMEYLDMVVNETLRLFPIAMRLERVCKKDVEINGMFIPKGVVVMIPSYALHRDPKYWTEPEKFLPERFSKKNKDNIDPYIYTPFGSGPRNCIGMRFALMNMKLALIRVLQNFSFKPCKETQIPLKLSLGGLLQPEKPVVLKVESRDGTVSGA
Hypoxia-inducible factor 1-alpha (Homo sapiens), sequence (Q16665 whole entry, looked up): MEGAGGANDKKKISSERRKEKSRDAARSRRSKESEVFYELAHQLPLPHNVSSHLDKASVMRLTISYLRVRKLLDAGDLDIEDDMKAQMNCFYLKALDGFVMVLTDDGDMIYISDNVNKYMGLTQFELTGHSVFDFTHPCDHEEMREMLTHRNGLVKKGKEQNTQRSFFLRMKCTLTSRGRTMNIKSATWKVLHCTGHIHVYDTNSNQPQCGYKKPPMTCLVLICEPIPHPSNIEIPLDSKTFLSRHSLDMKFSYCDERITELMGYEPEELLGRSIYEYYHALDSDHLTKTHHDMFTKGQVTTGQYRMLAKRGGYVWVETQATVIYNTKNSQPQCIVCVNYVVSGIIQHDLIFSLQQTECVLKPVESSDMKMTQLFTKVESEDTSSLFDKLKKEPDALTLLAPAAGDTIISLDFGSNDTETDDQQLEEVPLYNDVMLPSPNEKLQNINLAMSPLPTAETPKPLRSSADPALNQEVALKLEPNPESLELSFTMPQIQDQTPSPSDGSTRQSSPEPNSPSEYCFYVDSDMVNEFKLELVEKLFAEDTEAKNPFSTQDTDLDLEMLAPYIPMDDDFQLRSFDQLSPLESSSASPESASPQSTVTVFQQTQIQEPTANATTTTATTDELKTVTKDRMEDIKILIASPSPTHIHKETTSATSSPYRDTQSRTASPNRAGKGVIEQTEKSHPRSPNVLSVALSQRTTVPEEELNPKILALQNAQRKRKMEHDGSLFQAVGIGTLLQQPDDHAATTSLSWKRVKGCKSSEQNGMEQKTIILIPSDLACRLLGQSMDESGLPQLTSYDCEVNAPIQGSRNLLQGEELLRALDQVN
Cytochrome P450 3A7 (Homo sapiens), sequence (P24462 whole entry, looked up): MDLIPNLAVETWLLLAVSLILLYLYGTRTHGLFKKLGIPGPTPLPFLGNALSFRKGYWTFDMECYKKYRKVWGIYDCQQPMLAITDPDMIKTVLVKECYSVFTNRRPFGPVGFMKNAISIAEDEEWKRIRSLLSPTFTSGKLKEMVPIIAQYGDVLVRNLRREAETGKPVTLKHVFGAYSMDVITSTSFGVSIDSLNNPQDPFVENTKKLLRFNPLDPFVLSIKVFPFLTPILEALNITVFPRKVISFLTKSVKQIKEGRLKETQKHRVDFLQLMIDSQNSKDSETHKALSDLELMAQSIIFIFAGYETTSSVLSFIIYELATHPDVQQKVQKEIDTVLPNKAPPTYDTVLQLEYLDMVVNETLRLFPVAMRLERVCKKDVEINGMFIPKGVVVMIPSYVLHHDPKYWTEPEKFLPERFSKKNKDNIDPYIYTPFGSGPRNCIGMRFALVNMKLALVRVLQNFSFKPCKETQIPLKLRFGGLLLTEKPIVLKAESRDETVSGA

CCCN(CCC)N=O
not listed: CYP2E1 (gene 1571)
inactive: all other assays above

N#Cc1ccc(N(CC(N)=O)CC(F)(F)F)cc1C(F)(F)F
active: [7] 2.3 µM | [9] 0.622 µM
not listed: CYP2E1 (gene 1571)
inactive: all other assays above

C1CC2OC2CC1C1CO1 (configuration not stated)
inactive: all assays above

Cc1ccc(O)c(C)c1
not listed: CYP2E1 (gene 1571)
inactive: all other assays above

CCOCCOC(C)=O
inactive: all assays above

O=S(=O)(O)C(F)(F)C(F)(F)C(F)(F)C(F)(F)C(F)(F)C(F)(F)F
active: CYP4A11 (gene 1579) 22.8 µM | [1] 34.9 µM | [6] 20.9 µM | [7] 9.02 µM | [8] 25.1 µM | [12] 3.41 µM | [16] 4.59 µM | [17] 30.1 µM
inactive: all other assays above
